# In PubChem BioAssay AID1851 (National Center for Advancing Translational Sciences (NCATS), 2009):
# The whole screen tested about 16,000 compounds, of which about 5,800 (36%) were called active. Inconclusive results (about 23%) are left out. The list shows a part of the results. Values without a mark were called inactive. Calls come from the whole dose curve; as a rule, active = well fitted curve in the direction sought with a large enough effect; inconclusive = small, poorly fitted or top-dose-only effect, or effect the other way; inactive = no such curve, though single readings can be large or run the other way.
# Biological target: Cytochrome P450 2C19 (Homo sapiens) (UniProt P33261)
# Assay: Cytochrome panel assay with activity outcomes
# Conditions: recombinant CYP, pro-luciferin dealkylation, luminescence, p450-cyp2c19; series mostly up to 57.1 µM; activity, negative = inhibition: at the top concentration
# Description: The P450 gene superfamily is involved in the metabolism and clearance of xenobiotics. This assay used various human CYP P450 isozymes to measure the dealkylation of various pro-luciferin substrates to luciferin. The luciferin is then measured by luminescence after the addition of a luciferase detection reagent. Pro-luciferin substrate concentration in the assay was equal to its KM for its CYP P450 isozyme. Inhibitors and some substrates limit the production of luciferin, and decrease measured luminescence.
# NCGC Assay Protocol Summary:
# 1, Reagent, 2 uL, Isozyme and Pro-Luciferin
# 2, Library compounds, 23 nl, 40 uM to 0.24 nM dilution series
# 3, Controls, 23 nl, Isozyme specific inhibitor
# 4, Reagent, 2 uL, NADPH regeneration solution
# 5, Incubation time, 60 min, Isozyme specific temperature
# 6, Reagent, 4ul, Detection reagent
# 7, Incubation time, 20 min, Isozyme specific temperature
# 8, Detection, 1 sec, ViewLux luminescent read
# The luciferase-based P450-GloTM Screening Systems were obtained from Promega (Madison, WI) for CYP 1A2 (V9770), CYP 2C9 (V9790), CYP2 C19 (V9880), CYP 2D6 (V9890), and CYP 3A4 Luciferin-PPXE (V9910) and were adapted for 1,536-well microplates and an automated protocol. The control compounds furafylline for 1A2 (F124), sulfaphenazole for CYP 2C9 (S0758), ketoconazole for CYP 2C19 (K1003), quinidine for 2D6 (Q3625), and ketoconazole for 3A4 (K1003) were purchased from Sigma Aldrich (St. Louis, MO). Recombinant P450 enzymes were obtained from baculovirus constructs expressed in insect cells (BD/Gentest).
# Medium-binding white solid Kalypsys plates used. Mixtures kept on ice. 1A2: 10 nM 1A2, 100 uM Luc-ME, 100 mM KPO4; 2C9: 10 nM 2C9, 100 uM Luc-H, 25 mM KPO4; 2C19: 5 nM 2C19, 10 uM Luc-H EGE, 50 mM KPO4; 2D6: 5 nM 2D6, 30 uM Luc-ME EGE, 100 mM KPO4; 3A4: 10 nM, 25 uM Luc-PPXE. All amounts are reflected in their final concentration, working concentration is 2x.
# NADPH regeneration solution: 1.3 mM NADP+, 3.3 mM glucose-6-phosphate, 3.3 mM MgCl2, 0.4 U/mL glucose-6-phosphate dehydrogenase for all isozymes, 200 mM KPO4 for 3A4. Mixture prepared at RT but kept on ice during automated run.
# RT incubation in auxilliary plate hotel for 1A2, 2D6, and 3A4; 37C for 2C9 and 2C19.
# Keywords: P450, CYP1A2, CYP2C19, CYP2C9, CYP2D6, CYP3A4, Luciferase, MLSMR, MLSCN, NIH Roadmap, qHTS, NCGC
# % is set by controls: 0 for no effect and ±100 for the full control effect.
# Sequence of Cytochrome P450 2C19 (Homo sapiens) (P33261 whole entry, looked up): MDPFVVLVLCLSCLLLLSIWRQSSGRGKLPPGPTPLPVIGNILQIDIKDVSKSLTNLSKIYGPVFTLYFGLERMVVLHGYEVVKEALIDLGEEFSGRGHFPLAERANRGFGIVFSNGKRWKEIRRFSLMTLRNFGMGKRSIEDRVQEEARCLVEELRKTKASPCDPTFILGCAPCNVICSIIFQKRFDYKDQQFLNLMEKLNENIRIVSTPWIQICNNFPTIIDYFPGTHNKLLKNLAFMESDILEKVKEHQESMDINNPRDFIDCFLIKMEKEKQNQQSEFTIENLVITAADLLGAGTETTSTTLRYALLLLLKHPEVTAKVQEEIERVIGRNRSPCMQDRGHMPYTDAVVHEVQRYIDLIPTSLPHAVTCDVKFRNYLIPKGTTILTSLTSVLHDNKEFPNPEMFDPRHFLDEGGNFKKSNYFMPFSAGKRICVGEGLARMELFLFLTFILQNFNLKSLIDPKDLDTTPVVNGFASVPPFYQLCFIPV
SMILES,AC50,"activity, negative = inhibition"
Cc1cc(C(C#N)c2cccc(Cl)c2)n2ncnc2n1 (stereo not given),28.2 µM (active),
CCOC(=O)C1=C(C)C(c2ccccc2OC)NC(=S)N1 (stereo not given),5.62 µM (active),
COC(=O)[C@@]1(Cc2ccccc2)[C@H]2c3cc(C(=O)N(C)C)n(Cc4ccsc4Br)c3C[C@H]2CN1C(=O)c1ccccc1,2 µM (active),
COc1cc(C)ccc1OCCCOc1ccccc1Cl,1.12 µM (active),
CCOC(=O)Cn1c(-c2ccccc2)nc2ccccc2c1=O,7.08 µM (active),
O=C(O)CCC(=O)c1ccc2sc3ccccc3c2c1,,9.52% [at 11.4 µM]
COc1ncc2nc(CCc3ccccc3)c(=O)n(CCc3ccccc3)c2n1,7.94 µM (active),
CO[C@H]1COC(=O)CCC[C@H](C)[C@H](OC)COC(=O)C/C=C\[C@@H]1C,,-23% [at 11.4 µM]
CCOC(=O)c1cnc(-c2ccccc2)nc1Oc1ccc(Cl)cc1,inactive,
c1ccc(-c2cccc(N3CCC4(CCNCC4)CC3)c2)cc1,,-43%
Cc1ccc(NNS(=O)(=O)c2ccc(C)cc2)cc1,7.08 µM (active),
CCN1C(=O)[C@H]2[C@H]3[C@H](O)[C@H](O)C/C(=N/NC(=O)OCc4ccccc4)[C@@H]3CC[C@@H]2C1=O,,36.5% [at 11.4 µM]
O=C(O)c1cccc(C(=O)O)c1S(=O)Cc1ccccc1 (stereo not given),,41.5% [at 11.4 µM]
O=C(COc1ccc(Br)cc1)Nc1ccc([N+](=O)[O-])cn1,2.82 µM (active),
Cc1nc(C(=O)Nc2cccc(Cl)c2Cl)nn1-c1cc(OC(C)C)c(Cl)cc1Cl,7.08 µM (active),
O=c1[nH]c(=O)n([C@@H]2C[C@H](O)[C@H](CO)O2)cc1I,,15.4% [at 25.6 µM]
N#CC(=C(/N)Sc1ccccc1N)/C(C#N)=C(/N)Sc1ccccc1N,,-43%
Cc1nnc(-c2cnn(-c3ccccc3)c2N)n1Cc1ccc(F)cc1,17.8 µM (active),
CN1CC[C@@]2(CCCN(C(=O)c3cc(C(F)(F)F)cc(C(F)(F)F)c3)C2)C1,,12.7%
COC(=O)[C@@]1(Cc2ccc(OC)cc2)[C@H]2c3cc(C(=O)N(C)C)[nH]c3C[C@H]2CN1C(=O)c1ccccc1,5.01 µM (active),
COc1ccc(CC(=O)Nc2cccc(/C(C)=N/NC(=O)c3cccc([N+](=O)[O-])c3)c2)cc1,14.1 µM (active),
Cc1ccc(SCc2[nH]nc3c2C(C(C)C)C(C#N)=C(N)O3)cc1 (stereo not given),3.16 µM (active),

SMILES,AC50,"activity, negative = inhibition"
N#CC(c1ccc(Cl)cc1)(c1ncc(C(F)(F)F)cc1Cl)N1CCOCC1 (stereo not given),11.2 µM (active),
O=c1c(-c2cccs2)nc2cnc(Oc3ccccc3)nc2n1Cc1cccs1,inactive,
Cc1ccc(N=Nc2ccc(N)cc2C)c(S(N)(=O)=O)c1,,1.27% [at 11.4 µM]
N#CC1=C(N)OC2=C(CC/C2=C\c2ccccc2)C1c1ccccc1 (stereo not given),1.58 µM (active),
COc1ccc2[nH]cc(CCNc3nc(-c4ccc(N(C)C)cc4)nc4ccccc34)c2c1,7.94 µM (active),
COCCn1c(=O)cnc2cnc(Oc3ccccc3)nc21,10 µM (active),
Cc1nc(N=Nc2cc(S(=O)(=O)O)ccc2S(=O)(=O)O)c(COP(=O)(O)O)c(C=O)c1O,,-31.8%
CCC(C)NC(=O)c1c(C)cc(=O)oc1C (stereo not given),,41.3%
CC(C)NC(=O)c1ccc(-c2cccc(C(F)(F)F)c2)o1,7.08 µM (active),
CN(CC(=O)O/N=C(\N)c1ccccn1)S(=O)(=O)c1ccccc1,,-28.9%
O=C(CCCN1CC=C(n2c(=O)[nH]c3ccccc32)CC1)c1ccc(F)cc1,,-2.46% [at 25.6 µM]
Cc1ccc2nc(/C(C#N)=C\c3ccc(OC(=O)c4cccs4)cc3)[nH]c2c1,2.24 µM (active),
Cc1ccc(S(=O)(=O)c2cc3ccccc3oc2=Nc2ccc3c(c2)OCO3)cc1,4.47 µM (active),
COc1ccc(-c2nc3cnc(OC)nc3n(Cc3cccc(OC)c3)c2=O)cc1,,-7.4%
O=C(N/N=C/c1cccc(OC2CSC2)c1)c1ccccc1O,,-12.9%
N#CCCn1c(=O)c(-c2cccs2)nc2cnc(Oc3cccc(Cl)c3)nc21,,-34.9%
COc1ccc(C(=O)N2CCC3(CCCN(Cc4ccncc4)C3)CC2)cc1,,-36.4%
CCn1c(SCC(=O)Nc2ccc3c(c2)OCCO3)nc2c(c1=O)SC(C)C2 (stereo not given),8.91 µM (active),
Cc1cc(=O)oc2cc(O)ccc12,inactive,
COc1ccc(OC)c(C(=O)CSc2nnc(Cc3cccs3)n2CCc2ccccc2)c1,1.78 µM (active),
Cc1ccc(C)c(NC(=O)C2C3CCCC2C3c2ccccc2)c1 (stereo not given),,-1.2%
c1ccc(-c2noc(CSc3nnnn3C3CCCCC3)n2)cc1,1.26 µM (active),

SMILES,AC50,"activity, negative = inhibition"
S=C1N(c2ccccc2)C(c2ccc(Cl)cc2)N2CCCN12 (stereo not given),2.24 µM (active),
Cc1cc(F)ccc1S(=O)(=O)Nc1ccccc1C(=O)Nc1ccccc1N1CCOCC1,1.58 µM (active),
Cn1c(Cc2cccc3ccccc23)nnc1SCC(=O)N1CCN(c2ccccc2)CC1,25.1 µM (active),
c1ccc(Nc2ncnc3ccc(-c4cccnc4)cc23)cc1,,-45.8%
Cc1noc(C)c1CS(=O)(=O)c1ccc(Br)cc1,0.282 µM (active),
O=C(CCc1ccccc1)NCc1cccnc1,25.1 µM (active),
Clc1cccc(Nc2nnc(-c3ccccc3)c3ccccc23)c1,0.794 µM (active),
Cc1c(NC(=O)NC(C)N2C(=O)C3C4C=CC(C4)C3C2=O)c(=O)n(-c2ccccc2)n1C (stereo not given),,-3.29%
O=C1CCC(c2ccccc2)(c2ccccc2)CC1,,13.2% [at 11.4 µM]
CCOC(=O)c1cc(-c2ccccc2)sc1NC(=O)C(C)(C)C,,0.519%
CC[C@H]1CN(C)[C@H]2Cc3c([nH]c4ccccc34)C(=O)C[C@H]1[C@H]2C(=O)OC,,22.2% [at 11.4 µM]
CCOC(=O)c1c(NC(=O)/C=C/c2ccc3c(c2)OCO3)sc(C)c1C,,-10.8%
Nc1ncnc2c1ncn2[C@H]1O[C@@H](C(=O)O)[C@@H](O)[C@H]1O,,-9.53% [at 11.4 µM]
FC(F)(F)c1cc(Sc2ccccc2)nc(-c2ccccn2)n1,,-107%
O=C(CCNS(=O)(=O)c1ccc2c(c1)CCC(=O)N2)NCc1ccc2c(c1)OCO2,,-25%
CC(NC(=O)c1ccccc1)c1nc2ccccc2n1Cc1ccccc1F (stereo not given),8.91 µM (active),
CNc1ncnc2c1ncn2[C@H]1C[C@H](OP(=O)(O)O)[C@H](COP(=O)(O)O)O1,1 µM (active),
CCOc1ncccc1C(=O)OCC(=O)Nc1cc(C)ccc1C,5.01 µM (active),
O=C(O)c1ccccc1-c1ccccc1C(=O)Nc1ccc2c(c1)Cc1ccccc1-2,,37.2% [at 11.4 µM]
COc1cc(/C=C(\C#N)C(=O)NCC2CCCO2)c([N+](=O)[O-])cc1OC (stereo not given),11.2 µM (active),
CC(C)(C)c1cc(Br)c(O)c(CN(Cc2cc(C(C)(C)C)cc(Br)c2O)C2CCCCC2)c1,0.631 µM (active),
